Measurements taken from PubChem BioAssay AID1318 (The Scripps Research Institute Molecular Screening Center, 2008).
The whole screen tested about 1,200 compounds, of which about 160 (13%) were called active. Not all results are given here. A number with no mark means an inactive call.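 The calls were made as follows: active = activation above the solvent-only control well mean plus 3 SD, set per screening run (cut at about 120% in these data); inactive = the rest.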

Assay: STAT1 reporter activators, IFN-gamma induced, counter-screen for STAT3 activator project, cell-based, NIH 3T3, luciferase luminescence (AID 1318);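 also: 100% = IFN-gamma with DMSO median signal so 100% means no change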
Details: NIH 3T3 STAT1-luciferase reporter, at 5.7 µM, active compounds read high

SMILES	activation (% of control)
COC(=O)c1[nH]c2cccc(C)c2c1NC(=O)CN1CCCc2ccccc21	93.5%
COc1ccccc1N1CCN(C(=O)c2cc3c(-c4ccc(Cl)cc4)nn(C)c3s2)CC1	93.1%
COc1ccc([N+](=O)[O-])cc1C1NN=C(c2cccc3ccccc23)S1 (stereo not given)	120%
CSc1nc(N(C)NC(=O)c2cccc(C)c2)c2ccccc2n1	107%
CCOC(=O)CN(C)Cc1c[nH]c2ccccc12	88.5%
Cc1csc2ncc(C(=O)N(Cc3ccccc3)c3ccccn3)c(=O)n12	103%
Cc1ccc(N=Nc2c(C)[nH]n(-c3ccccc3)c2=O)cc1	106%
O=C(NCc1ccco1)c1cccn2c(=O)c3c4c(sc3nc12)CCCC4	87%
COCCCNc1nc2c(-c3cccc(C(F)(F)F)c3)nnn2c2ccccc12	98.4%
Cc1cccc(C(=O)Nc2nnc(Cc3c[nH]c4ccccc34)s2)c1	92.4%
Cn1cccc1C(=O)Nc1nccs1	104%
Oc1cccc2ccc(/C=C/c3ccc(Br)s3)nc12	103%
Oc1c(C=Nc2cccc3nsnc23)ccc2ccccc12	95.4%
NC(=O)CSc1c[nH]c2ccccc12	99.4%
COc1ccc(C2c3[nH]c4ccccc4c3CCN2CCCn2cccn2)cc1C (stereo not given)	95.6%
COc1ccc(-c2c3c(=O)n(C)c(=O)n(C)c3cn2-c2cccc(OC)c2)cc1	101%
Cc1cccc(N(CC(=O)N=Nc2c(O)[nH]c3ccccc23)S(C)(=O)=O)c1C	107%
Cc1ccc(S(=O)(=O)Nc2nc3ccccc3nc2N2CCc3ccccc3C2)cc1	105%
COc1ccccc1C1C2=C(COC2=O)Nc2cc3c(cc21)OCO3 (stereo not given)	116%
CCOc1ccc(C2c3[nH]c4ccccc4c3CCN2Cc2cn(CC)nc2C)cc1 (stereo not given)	112%
COC(=O)c1[nH]c2ccccc2c1NC(=O)CN1CCCc2ccccc21	106%
Cc1ccc(C2=NN(C)c3nc4ccccc4n3C2)cc1	101%
O=C(Nc1cc(C(F)(F)F)ccc1Cl)c1cc(C2CC2)on1	98.3%
O=c1[nH]c(CSc2ncc(-c3ccc(F)cc3)n2Cc2ccco2)nc2ccccc12	100%
Cc1cccc(C(=O)N2CCc3c([nH]c4ccccc34)C2CC(C)C)n1 (stereo not given)	118%

SMILES	activation (% of control)
COc1cc(OC)cc(C(=O)N[C@H](C(=O)Nc2nc3ccccc3[nH]2)C(C)C)c1	109%
Fc1ccc2nc(-c3ccccc3)nc(SCc3nnc(-c4ccccc4)o3)c2c1	96.5%
Cc1nc(N=C(N)N)nc2c(C)cccc12	104%
CSCCC(NC(=O)c1ccco1)C(=O)OCC(=O)Nc1ncc(Cl)c(C)c1Cl (stereo not given)	105%
Cc1ccc(OCc2nnc(SC3CCc4ccccc4C3=O)n2C)cc1 (stereo not given)	132% (active)
C=CCn1c(-c2ccccc2OCC)n[nH]c1=S	112%
CN1CCN(c2ccc([N+](=O)[O-])c(Sc3nc4ccccc4[nH]3)c2)CC1	96.2%
COC(=O)c1[nH]c2ccccc2c1NS(=O)(=O)c1ccc(OC)cc1OC	92.3%
Cc1ccc(-c2cc(C(=O)Nc3nn[nH]n3)c3ccccc3n2)c(C)c1	97.5%
CCn1c(SCC(=O)N/N=C/C=C/c2ccccc2[N+](=O)[O-])nnc1-c1ccccc1	89.9%
Cc1ccc(Nc2nc(-c3sc(NC(=O)c4ccccc4)nc3C)cs2)cc1	105%
CCOC(=O)C1CCN(c2ncnc3c2oc2ccc(Br)cc23)CC1	92.6%
O=C1CCCN1CCCNc1ncnc2c1[nH]c1ccccc12	82.6%
COc1cc(NS(=O)(=O)c2ccc(N/C=C(\C=O)c3nc4cc(Cl)ccc4o3)cc2)nc(OC)n1	93.1%
O=C(O)CS/C(=C\c1ccc(F)cc1)c1nc2ccccc2s1	112%
CN1C(=O)/C(=C\c2cc(Br)cs2)c2ccccc21	116%
COc1ccc(/C=N/Nc2ncnc3sc4c(c23)CCCC4)cc1O	139% (active)
N#Cc1ccccc1NC(=O)COc1c(Br)cc(Br)c2cccnc12	85.6%
COc1nc(N=C(N)N)nc2c(C)cccc12	102%
CSc1nc2sc3c(c2c(=O)[nH]1)CCc1ccccc1-3	95.8%
O=C(C1CCN(S(=O)(=O)Cc2ccccc2)CC1)N1CCCc2ccccc21	105%
Cc1ccc(/C=N/NC(=O)COc2ccccc2-c2ccccc2)cc1	114%
COc1ccccc1-c1nnc(NC(=O)c2ccc3ncsc3c2)o1	137% (active)
COc1cccc(NC(=S)C(C#N)=C2N(C)c3ccccc3N2C)c1	103%
Cc1ccc(NC(=O)c2cc([N+](=O)[O-])ccc2Cl)c(O)c1	99.1%

SMILES	activation (% of control)
CCOC(=O)N1CCN(CC(=O)Nc2cc(C)nn2-c2nc3ccccc3s2)CC1	101%
N#Cc1c(C(F)(F)F)cc(-c2ccc(Cl)cc2)nc1SCC(=O)O	113%
CCOC(=O)c1c(-c2cccc(C)c2)csc1NC(=O)c1c(-c2ccccc2)noc1C	117%
CC(C)CNC(=O)COC(=O)/C=C/c1ccccc1[N+](=O)[O-]	89.1%
COc1ccc(NC(=O)ON=C2c3ccccc3-c3ccccc32)cc1	107%
c1ccc(-c2cn3c(n2)CCc2ccc4cccnc4c2-3)cc1	94.3%
COc1ccc(C)cc1NC(=O)c1[nH]c(C)c(C(C)=O)c1C	100%
Oc1cccc(C2c3[nH]c4ccccc4c3CCN2Cc2cnn(-c3ccccc3)c2)c1 (stereo not given)	93.5%
O=C(O)CSCc1nc2ccccc2s1	120% (active)
C/C(=N\c1nc2ccccc2n1C)c1cc(Cl)ccc1O	92.8%
O=C(Cc1c[nH]c2ccccc12)OCCOC(=O)Cc1c[nH]c2ccccc12	94.1%
Cc1nc2ccccc2cc1O	87.9%
COc1cccc(/C=C(/CC(=O)Nc2ccc(N3CCOCC3)cc2)c2nc3ccccc3s2)c1	99.9%
C=CCCC(=O)Nc1nc(C)c(-c2csc(Nc3ccc(Cl)cc3)n2)s1	104%
C/C(=N\NC(=O)CNc1cccc2ccccc12)c1ccc(Br)s1	92.6%
CCSc1nnc(-c2cc3c(s2)-c2ccccc2CC3)o1	132% (active)
O=[N+]([O-])c1ccc(N2CCN(S(=O)(=O)c3ccc4ccccc4c3)CC2)cc1NCc1ccco1	110%
COc1ccccc1-c1nnc(SCC(=O)N2CC(C)CC(C)C2)o1 (stereo not given)	97%
Cn1nc(-c2ccc(Cl)cc2)c2cc(C(=O)NCc3ccco3)sc21	94.9%
CCCS(=O)(=O)Nc1c(C(=O)O)[nH]c2ccccc12	94.9%
CCCCC(=O)Nc1nc(C)c(-c2csc(Nc3ccc(Cl)cc3)n2)s1	102%
CC(=O)Nc1ccc(NC(=O)COc2ccccc2C(=O)Nc2cccc(Cl)c2Cl)cc1	100%
CCNCc1cc2cc(C)ccc2[nH]c1=O	98.7%
OC(COc1ccc2ccccc2c1)CN1CCOCC1 (stereo not given)	118%
COc1ccc(Cl)cc1NC(=O)c1oc(C)nc1C	98.8%
